# Test results as given in PubChem BioAssay AID1508600 (Functional Genomics Laboratory (NCATS/FGL), 2020).
# The whole screen tested about 53,000 sequences, of which about 3,700 (7%) were called active. The entries come from a sample that favours actives as a whole. Unmarked numbers belong to inactive results.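 Rule for the calls: active = gene knockdowns whose robust z-score for IL-1 alpha signal is at least 2 or at most -2, so actives lie on both sides; inactive = the rest.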
# Assay: Components of the Cytosolic LPS Sensing Pathway: Gene Identification via Genome-wide siRNA Screen;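 note: robust z of the log signal after scaling to non-targeting control siRNA wells of the plate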
# Details: RAW264.7 macrophages, IL-1a HTRF, actives lie on both sides, screened at 100 nM (by protocol), cells primed 5 h with Pam3CSK4 first
# Procedure, shortened: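 Cells (RAW264.7, 1×10^4 per well) were transfected with siRNA at 100 nM and cultured 48h at 37 degrees C. Pam3CSK4 was added for 5 hours; LipidA transfection followed for 24 hour. IL-1a was then measured by HTRF.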
row,Sequence,z-score
1,GGCGGAAAUCUUGAGCAAATT against Slc28a2,4.39 (active)
2,GGUUACGAAGAUUAAUGUGTT against Crk,1.27
3,GGCAGAGUAUGAGUUUGACTT against Camk1,0.699
4,GGGAUAAAGAUGAAGAACUTT against Tmem167b,1.31
5,GCCACUGUUGUGUAAACUATT against Rap2a,2.01 (active)
6,GGGAAGGAUUUUUGAUGAUTT against Arfgap1,1.33
7,GGAUCCUGGAUAAUCUGGGTT against Plscr1,-1.35
8,GCCUUGUCUAUAGGACUGUTT against Grm6,-0.00801
9,CGUCUCCAUAGAUCUAGAUTT against Creb3,-0.748
10,GGUGUCUGAUGAUGAAUAUTT against Cnnm3,0.322
11,GCUUAAGAGAUUCAAAUUGTT against Olfr1317,0.036
12,GGAACUGAAGGGCAAUAUCTT against Kifc5b,1.99
13,GGUAUAUCGCCUAAUCACUTT against Chd6,-0.885
14,CCCUACUCCUCAGAACUUATT against Tbc1d10a,-0.499
15,GCUCAACGAAACAAUACCGTT against Il2rb,0.737
16,CCUCAUCGAUGCACUACCCTT against Lrfn4,-0.338
17,GGGAGAUAUGCAAUGAAUATT against Creb5,-1.34
18,GGUCCUAAUUCGAAGCAGATT against Emc3,-0.589
19,CCCAUCCAAUGCUUAUGUGTT against Scg5,-0.421
20,GGAACUUGGAAUUUAGUUGTT against Pla2g4b,1.43
21,GGCGCACAAUCAAGAUCUUTT against Col4a4,0.385
22,GUGGACAUCCUCUCUGUCATT against Tmem54,-2.23 (active)
23,CCCUAUUGAUUCAACUUGGTT against Samt4,0.253
24,CCACGUCCUCUACUUGUAUTT against Nmbr,-0.813
25,GCCAAUUUGACUUGUAAGUTT against Slc22a3,1.4
26,GGCAGACAACUUCUACCAATT against Crim1,2.52 (active)
27,GGCCUAUAAGUUGGACUCCTT against Sstr5,-0.897

row,Sequence,z-score
1,GGCAUACCGUAAAAGUGGCTT against Olfr73,-1.95
2,GGAUUAUGAUCCAGAAUUCTT against Omd,2.96 (active)
3,GGUGAACGAUGUCAAUAAGTT against Pdxk,-0.318
4,GGAGAAGAGCCUUCUCAAGTT against Srsf4,2.05 (active)
5,GGAGACCUUCCAGAACACATT against Mesd,2.38 (active)
6,GGUUGAUGACAACAAGAAATT against Rps12,-0.368
7,GGCUCCUAGCUGUUUCAGUTT against Hormad1,-1.62
8,CCUGCUCUCCUCAUUAUGUTT against Rnls,-0.115
9,GGAGAUUGGGAUCAAAGCCTT against Mthfd1,-1.56
10,GCGUGAACCGUUUGAUGAGTT against 9030612E09Rik,1.04
11,GCAUCGUUUGUGAGAAUUUTT against Perp,-0.61
12,GGAAGUCUCUAUCCUGAACTT against Prss50,-0.24
13,GGCUAAAACUGCACAUAAATT against Pyroxd1,-3.43 (active)
14,GGCUAUGCACUACUCAUUGTT against Galk1,-0.607
15,GCCUGAUCUACUGUGGUCCTT against Olfr1347,-0.167
16,GCCAGUGCUGGUUUGAAAUTT against Clip4,1.67
17,GGUCCUUAGGUGACCUCCUTT against Lrrc20,-0.249
18,GGAGUGUUACUAGAUGUCCTT against Spns3,0.394
19,GGGCUUCUUCUGCUAUGACTT against Plppr2,-2.2 (active)
20,CGAAUACUUGAUGUCCAUGTT against Harbi1,-2.16 (active)
21,GGAUGUGGUUCGAGUAUGGTT against Pou5f1,1.79
22,GCAAGCUACAUGCAUACAUTT against Zfp945,3.59 (active)
23,UUGAACAGUGGAACAAUGATT against Fbxo27,2.59 (active)
24,GGGUUGUUGAGACUUCCACTT against Hmbs,2.79 (active)
25,CCUAACCAUCGACUUCUUCTT against Wfs1,-0.189
26,GGUAACAUCUCCAUCAGCCTT against Nxph3,0.34
27,GGUCACUCGGUUCACAAAATT against Bid,-0.731
